MITF act: activators of MITF-driven TRPM1 promoter activity in SK-MEL-5 cells; AID 588334; activation, % at 12.5 µM; SK-MEL-5 TRPM1-promoter luciferase, 24 h; % of positive control, neutral wells = 0; 300,000 compounds, 0.75% hits;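 active = mean activation of at least 80% with every replicate also reaching 80%; inconclusive = mean reaches 80% but some replicate falls short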;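 also: 0% = neutral control wells and 100% = parthenolide positive control wells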
GAA850 FXN act: frataxin GAA850 promoter activation; activation, % at 6 µM; HEK293 lucGAA850 FXN promoter luciferase reporter, 24 h; percent of 10 µM SAHA response; 360,000 compounds, 0.56% hits;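 active = activation above the average of all compounds screened plus 3 SD, cutoff fixed separately per campaign, cut at about 7.5% in these data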;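 also: 0% = DMSO wells and 100% = 10 µM SAHA wells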
esBAF inh: SWI/SNF esBAF complex inhibition. mouse ES cells, Bmi1-luciferase knock-in reporter, 24 h; 100% = twice the neutral-well signal. reporter increase, % at 12.5 µM. 350,000 compounds, 2% hits. AID 602393; in the data active = activation above about 40%; inconclusive = no clear call, values can overlap the other calls;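 also: 0% = median of the plate's neutral control wells and 100% = double that signal; a rise in the Bmi1 reporter signal indicates esBAF inhibition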
Wnt act: activates Wnt/beta-catenin signaling in a reporter cell assay; activation, % at 9.35 µM; 300,000 compounds, 1.2% hits; activator, plate reader; in the data active = activation above about 30%, passing the limit was not always enough; inconclusive = no clear call, values can overlap the other calls;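 also: 0% = neutral control wells and 100% = positive control wells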
* hit, by the source's call; ? = inconclusive; / = no result given. The list is not random: actives were taken first. Their share in the collection is about 2.8%.

SMILES | MITF act | GAA850 FXN act | esBAF inh | Wnt act
CC(C)c1cn(CC[C@H]2CC[C@H](NC(=O)C3CCCC3)[C@H](CO)O2)nn1 | / | / | -9 | /
O=C(NCC[C@H]1CC[C@H](NC(=O)C2CCC2)[C@@H](CO)O1)Nc1ccc(Cl)cc1 | / | / | 29 | /
CC(=O)c1sc(NC(=O)c2ccco2)nc1-c1ccccc1 | 67 | 3 | 62* | /
CO[C@@H]1CN(C)C(=O)c2cc(NC(=O)c3nc4ccccc4s3)ccc2OC[C@@H](C)N(Cc2cccnc2)C[C@H]1C | / | / | 51* | /
COc1ccc(C(=O)N2CCN(c3ccccc3)CC2)cc1S(=O)(=O)N1CCOCC1 | 10 | 2 | 6 | 0
Cc1ccc(S(=O)(=O)Nc2ccc3c(c2)C(=O)N([C@H](C)CO)C[C@@H](C)[C@H](CN(C)Cc2ccc(Cl)c(Cl)c2)O3)cc1 | / | / | 3 | /
O=C(C[C@@H]1CC[C@H](NC(=O)CCN2CCCCC2)[C@@H](CO)O1)Nc1nccs1 | / | / | -6 | /
O=C(Nc1ccc2c(c1)CCC2)c1ccc(Cl)nc1 | 20 | 5 | 82* | 11
O=C(NCCSCc1ccco1)Nc1ccc(Cl)cc1 | / | 4 | 63* | 2
COc1cccc(CNC(=O)C[C@@H]2C=C[C@@H](NC(C)=O)[C@@H](CO)O2)c1 | / | / | 0 | /
COc1cnn(-c2ccccc2)c(=O)c1OC | / | 1 | / | 50*
O=C1CCC(=O)N1c1ccc(CSc2nc3ccccc3[nH]2)cc1 | / | 4 | 42* | /
O=C(Nc1nccs1)c1ccc2ccccc2c1 | 47 | 3 | 7 | 22
COc1ccc(OC)c(S(=O)(=O)N2Cc3ccccc3CC2C(=O)Nc2nccs2)c1 (stereo unspecified) | 40 | 0 | 51* | /
C[C@H](CO)N1C[C@H](C)[C@H](CN(C)C)Oc2cc(-c3ccccc3F)ccc2S1(=O)=O | / | / | -3 | /
COc1ccc(/C=C2\SC(=O)N(CCNC(=O)CCS(=O)(=O)c3ccc(C)cc3)C2=O)cc1 | 55 | 7 | / | 33*
OCCN(/C=N/c1nc(-c2ccc(Br)cc2)cs1)CCO | 58 | 1 | 41* | -1
C[C@H]1CN([C@@H](C)CO)C(=O)c2cc(-c3cccc(F)c3)cnc2O[C@@H]1CN(C)Cc1cccnc1 | / | / | 1 | /
Cc1ccnc(NC(=O)c2oc3ccccc3c2C)c1 | 6 | 3 | -12 | -5
CCOC(=O)c1c(NC(=O)c2cc(C)oc2C)sc(C(=O)Nc2ccc(Cl)cc2)c1C | 75 | 3 | ? | 42*
COc1ccccc1Nc1nc(N)nc(CSC(=S)N2CCCCC2)n1 | 16 | 6 | / | 35*
CO[C@@H]1CN(C)C(=O)c2ccc(NC(=O)Nc3ccccc3F)cc2OC[C@@H](C)N(C(C)=O)C[C@@H]1C | / | / | -2 | /
O=C(Cc1ccc(-c2ccccc2)cc1)Nc1ccccn1 | 69 | 3 | 43* | 26
O=C1CC(c2ccc(O)cc2)Oc2ccccc21 (stereo unspecified) | 83* | 0 | 24 | -2
COc1ccc(-c2cc3nc[nH]c(=O)c3s2)cc1 | 27 | 1 | 7 | 34*
SMILES | MITF act | GAA850 FXN act | esBAF inh | Wnt act
CCCC1CCC(c2ccc(OCC)cc2)=CC1=O (stereo unspecified) | 67 | 3 | 29 | 53*
N/C(=N\OC(=O)COc1ccc(Cl)cc1Cl)c1cccnc1 | 142* | 6 | 56* | 30
COc1ccc(-c2nnc(SCCc3ccccc3)n2N)cc1 | 18 | 3 | 13 | 4
COc1ccc(/C=N/NC(=O)c2sccc2C)c2ccccc12 | / | 1 | / | 29
O=C(c1ccc2nc(Cc3cccc(Cl)c3)oc2c1)N1CCOCC1 | 102* | 3 | / | 19
Fc1cccc(Cl)c1Cc1noc(/C=C/c2ccccc2)n1 | 60 | 5 | 43* | 15
COc1ccc(-c2nnc(SCc3ccccc3)n2N)cc1 | 88* | 2 | / | 23
COC(=O)N/N=C\C=C\c1ccc2c(c1)OCO2 | 32 | 1 | / | /
C[C@@H]1CN([C@@H](C)CO)C(=O)c2cccc(NS(=O)(=O)c3ccc(F)cc3)c2O[C@@H]1CN(C)Cc1ccncc1 | / | / | -1 | /
Nc1ccc(NC(=O)c2cccs2)cc1 | / | -2 | / | 1
COc1ccccc1NC(=O)c1sc2nc(N3CCOCC3)c3c(c2c1N)CCCC3 | 35 | 0 | -6 | 0
Cn1c(=O)c(C(=O)NCC2CCCO2)c(O)c2ccccc21 (stereo unspecified) | 54 | 6 | ? | 39*
O=Cc1cccc(OC(=O)/C=C/c2ccco2)c1 | / | 6 | 48* | 9
Cc1ccc(-c2csc(NC(=O)c3cccc(C)c3)c2C(=O)O)cc1 | / | -2 | / | 40*
O=C(COC(=O)c1ccc(S(=O)(=O)N2CCOCC2)cc1)NC1CCCCCCC1 | -1 | 0 | 5 | 89*
CC(=O)Nc1ccc(-c2csc(Nc3ccccn3)n2)cc1 | 39 | 4 | 33 | -1
O=C(Nc1ccc(-c2nc3cccnc3s2)cc1)c1ccc(Cl)nc1 | 89* | 4 | 19 | 8
O=C(C[C@H]1CC[C@@H](NS(=O)(=O)c2cccc(F)c2)[C@H](CO)O1)N1CCCCC1 | / | / | -3 | /
CCCSc1nnc(-c2c[nH]c3ccccc23)n1C | 40 | 0 | 44* | -21
C[C@@H]1CN([C@@H](C)CO)C(=O)c2cc(NS(=O)(=O)c3cn(C)cn3)ccc2O[C@@H]1CN(C)S(C)(=O)=O | / | / | 3 | /
COc1ccc(C(=O)Nc2sc3c(c2C#N)CCN(C(C)=O)C3)cc1 | -16 | -2 | -8 | 2
C/C=C/c1ccc2c(c1)O[C@@H](CN(C)Cc1cccnc1)[C@@H](C)CN([C@@H](C)CO)S2(=O)=O | / | / | -3 | /
COc1ccc(-n2nc([N+](=O)[O-])c(=NCc3cccnc3)n2O)cc1 | -1 | 0 | -6 | 7
COc1ccc(/C=C(\C#N)C(=O)Nc2ccccn2)cc1 | 12 | 1 | 3 | -3
COc1cccc(OC)c1C(=O)Nc1cccc(-c2ccc(N3CCOCC3)nn2)c1 | 83* | 4 | 4 | 19
SMILES | MITF act | GAA850 FXN act | esBAF inh | Wnt act
CNC(=O)C[C@@H]1CC[C@@H]2[C@H](COc3ccc(NC(=O)NC(C)C)cc3C(=O)N2C)O1 | / | / | 3 | /
Nc1nc(Nc2ccccc2Br)nc(C(F)(F)F)n1 | 23 | 3 | 20 | 5
O=C(C[C@H]1C[C@@H]2c3cc(NC(=O)CC4CC4)ccc3O[C@@H]2[C@@H](CO)O1)NCc1cccnc1 | / | / | -4 | /
O=C(C[C@H]1C=C[C@@H](NC(=O)C2CC2)[C@@H](CO)O1)NCCCN1CCOCC1 | / | / | 0 | /
CCOc1ccc(-c2ccc(SCC(=O)NC3CCCCC3)nn2)cc1 | 94* | 4 | ? | 20
CN(C)C(=O)c1cccc(-c2ccc([C@@H]3[C@@H](CO)N(C(=O)C4CCCCC4)[C@H]3C#N)cc2)c1 | / | / | 9 | /
Nc1nc(SCc2ccccc2)ns1 | 35 | 5 | 50* | /
O=C(CSc1nc2ccc(Cl)cc2[nH]1)c1cccs1 | 54 | 7 | ? | 37*
Cc1cc(=O)[nH]c(N=N/C(=N/Nc2ccc(O)cc2)c2ccccc2)n1 | 29 | -1 | 49* | /
COc1ccc(N=Cc2sc(O)c3ccccc23)cc1 | 28 | 5 | 82* | 34*
COc1cc(CNc2ccc(N3CCN(C(C)=O)CC3)cc2)ccc1OCc1ccccc1 | -7 | 0 | / | 40*
COc1ccccc1/C=N/Nc1nccnc1Cl | 58 | 4 | 42* | 13
O=C(Nn1c(SCc2cccc([N+](=O)[O-])c2)nc2ccccc2c1=O)c1ccccc1 | 25 | 7 | / | 43*
Cc1nc(-c2ccc(NC(=O)C3CCCCC3)cc2)cs1 | 71 | 3 | 68* | /
